# Screening data (PubChem BioAssay)
# CF NFkB block: inhibitors of PAF-induced NF-kB signaling, primary screen, cell-based, GFP fluorescence, uHTS; AID 588850, 2011; KKLEB NF-kB-GFP reporter, GFP fluorescence overnight; inhibition, % at 5 µM; 360,000 compounds, 0.86% hits;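 active means at least 50% inhibition at 5 µM, scaled per plate between neutral and stimulator controls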;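 further: PAF is a Pseudomonas aeruginosa culture filtrate used as stimulus; plate controls were PAF-stimulated DMSO wells for no effect and unstimulated DMSO wells for full effect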
# KKLEB cytotox: cytotoxicity in KKLEB CF airway cells, primary screen, cytotoxicity control for CF NF-kB inhibitor project, cell-based, uHTS, fluorescence assay plates. 360,000 compounds, 0.36% hits. KKLEB CF airway cells viability, ATPlite luminescence, overnight; hits give low values; cells stimulated with P. aeruginosa culture filtrate. activity change (cytotoxicity), % at 5 µM;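 active means corrected activity change at or below -50% at 5 µM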
# HSP90 refold inh: HSP90 inhibitors, primary screen, cell lysate, luminescence. Heat shock protein HSP 90 (rabbit reticulocyte lysate; luciferase refolding). AID 1789, 2009. Rabbit reticulocyte lysate, luciferase refolding luminescence, 3 h. inhibition, % at 5.6 µM. 290,000 compounds, 0.91% hits;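 active means inhibition above the screen-wide mean plus 3 SD, computed separately per campaign, cut at about 16% in these data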;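 further: 0% = DMSO wells and 100% = 60 µM geldanamycin wells; inhibitors lower the luminescence because luciferase stays unfolded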
# Peg3 prom inh: Peg3 promoter-driven luciferase inhibitors, primary screen, cell-based, HeLa, luciferase luminescence; HeLa PEG-Prom luciferase reporter, overnight; inhibition, % at 20 µM; 360,000 compounds, 1.7% hits; AID 588405, 2011;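 active means inhibition of at least 50% at 20 µM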
# Mdm2-MdmX inh: inhibitors of human Mdm2-MdmX association, primary screen, cell-based, luminescence, split luciferase, SaOS-2, uHTS; 330,000 compounds, 3% hits; Protein Mdm4 (Homo sapiens) + E3 ubiquitin-protein ligase Mdm2 (Homo sapiens), …; inhibition, % at 8 µM; SaOS-2 split-luciferase Mdm2/MdmX complementation;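 active means inhibition of at least 50% at 8 µM in the primary screen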
# Target sequence (O15151 whole entry, looked up): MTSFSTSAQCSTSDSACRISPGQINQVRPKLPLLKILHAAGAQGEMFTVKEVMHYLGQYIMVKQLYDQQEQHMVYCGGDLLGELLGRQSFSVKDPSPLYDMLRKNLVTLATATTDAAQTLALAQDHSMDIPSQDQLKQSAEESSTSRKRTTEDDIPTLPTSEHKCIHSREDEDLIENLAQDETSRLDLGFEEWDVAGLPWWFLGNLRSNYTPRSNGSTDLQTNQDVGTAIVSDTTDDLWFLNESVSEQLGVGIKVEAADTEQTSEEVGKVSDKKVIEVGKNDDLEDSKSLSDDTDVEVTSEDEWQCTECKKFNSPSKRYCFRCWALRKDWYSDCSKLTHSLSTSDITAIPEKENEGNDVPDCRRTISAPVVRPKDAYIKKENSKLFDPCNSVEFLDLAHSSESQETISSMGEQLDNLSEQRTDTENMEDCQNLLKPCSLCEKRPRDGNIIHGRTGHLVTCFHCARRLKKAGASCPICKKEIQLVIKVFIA
# Target sequence (Q00987 whole entry, looked up): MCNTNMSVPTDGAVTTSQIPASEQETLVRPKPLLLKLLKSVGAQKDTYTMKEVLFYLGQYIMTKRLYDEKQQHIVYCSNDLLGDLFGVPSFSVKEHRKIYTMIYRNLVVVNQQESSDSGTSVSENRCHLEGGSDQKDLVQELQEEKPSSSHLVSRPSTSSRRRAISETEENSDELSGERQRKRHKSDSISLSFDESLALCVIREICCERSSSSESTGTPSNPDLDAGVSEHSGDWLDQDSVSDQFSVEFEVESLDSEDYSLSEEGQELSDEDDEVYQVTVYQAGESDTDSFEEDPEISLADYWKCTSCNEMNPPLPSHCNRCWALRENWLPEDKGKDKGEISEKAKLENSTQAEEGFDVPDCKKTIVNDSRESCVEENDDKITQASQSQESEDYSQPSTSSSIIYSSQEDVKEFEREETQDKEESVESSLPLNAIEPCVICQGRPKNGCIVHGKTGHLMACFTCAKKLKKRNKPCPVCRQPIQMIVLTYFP
# LGR2 inh: inhibitors of bursicon-induced LGR2 CRE-luciferase signal, primary screen, cell-based, HEK293, CRE-luciferase reporter, bursicon stimulation | bursicon-stimulated, 4 h | 380,000 compounds, 0.35% hits | AID 720647, 2013 | inhibition, % at 9.99 µM;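 active means drop in luminescence signal, shown as inhibition above about 50% in the replicate tests, limit read from the data, passing the limit was not always enough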;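 further: agonist challenge used bursicon conditioned medium at about half maximal strength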
# Numbers without * were called inactive; ? = inconclusive; / = not tested or not shown; ! = a repeat was not active. Most compounds without a hit are left out; they make up all but 3.6% or so of the library.
SMILES,CF NFkB block,KKLEB cytotox,HSP90 refold inh,Peg3 prom inh,Mdm2-MdmX inh,LGR2 inh
Cc1ccc(C)c(NC(=O)CSc2nc3nc(-c4cccs4)cc(C(F)(F)F)c3c(=O)[nH]2)c1,-5.2,-4.2,-0.5,18.0,45.1,-0.6
Cc1ccc2nc(N(CCCN(C)C)C(=O)CCc3ccccc3)sc2c1,0.0,-5.8,-3.5,53.1*,/,18.4
C[C@H](CO)N1C[C@H](C)[C@H](CN(C)C(=O)Nc2ccccc2)OCCCC[C@H](C)Oc2ccc(NC(=O)C3CCCCC3)cc2C1=O,/,/,/,/,/,68.7*
O=C(C[C@@H]1C=C[C@@H](NC(=O)C2CCC2)[C@@H](CO)O1)NCCCN1CCOCC1,/,/,/,/,/,-1.7
CCNC(=O)COC(=O)c1cc(C)n(-c2ccccc2)c1C,6.6,-5.4,2.5,-45.6,-5.4,-18.6
COc1ccccc1Cc1c(C2CCCCC2)nc2ccc(C)cn12,0.8,-0.3,/,74.3*,/,-7.8
OC(CNCCc1ccc(Cl)cc1)COc1cc(Cl)ccc1Cl (configuration not stated),4.9,-12.2,3.2,103.9*,24.3,-15.6
CCC(=O)N(C)C[C@H]1Oc2cc(-c3ccncc3)ccc2S(=O)(=O)N([C@@H](C)CO)C[C@@H]1C,/,/,/,/,/,17.8
COc1ccc(C(=O)/C=C2\C(=O)Nc3ccc(Br)cc32)cc1,10.7,-13.7,/,76.3*,/,7.6
O=C(N[C@@H](Cc1ccccc1)C(=O)N[C@@H](Cc1ccccc1)C(=O)O)OCc1ccccc1,-42.9,3.7,/,7.7,12.4,-24.4
NC(=O)/C=C/C(=O)Nc1ccc(Cl)cc1,-5.4,-12.5,-0.1,62.5*,-3.9,4.0
Cc1noc(C)c1NC(=O)N(C)C[C@H]1Oc2ccc(NS(=O)(=O)c3cn(C)cn3)cc2CC(=O)N([C@H](C)CO)C[C@@H]1C,/,/,/,/,/,1.0
CS(=O)(=O)Nc1ccc2c(c1)[C@H]1C[C@H](CC(=O)NCc3ccc(-c4ccccc4)cc3)O[C@@H](CO)[C@H]1O2,/,/,/,/,/,9.4
O=C(CCl)Nc1ccccc1Sc1ccccc1,4.4,-4.6,7.0,-4.8,13.1,/
C=CCNc1nc(Nc2ccc([N+](=O)[O-])cc2)nc(N2CCCC2)n1,5.1,-11.1,6.8,56.0*,16.1,-4.9
COC(=O)c1c[nH]c2c1-c1cc(C(=O)OCc3ccccc3)n(S(=O)(=O)c3ccc(C)cc3)c1C(=O)C2=O,85.7*,-20.6,/,81.9*,/,9.0
CCC(=O)Nc1ccc2c(c1)C(=O)N(C)C[C@@H](OC)[C@H](C)CN(C(=O)c1ccc(F)cc1)[C@@H](C)CO2,/,/,/,/,/,9.9
O=C(O)c1ccc(NC2=C/C(=N/S(=O)(=O)c3cccs3)c3ccccc3C2=O)cc1,87.3*,-20.8,/,-4.0,/,?
Cc1ccc(NC(=O)c2n[nH]c(=O)c3ccccc23)cc1S(=O)(=O)N1CCOCC1,-0.9,7.7,/,20.8,7.2,-4.0
CCOc1cc(/C=C\[N+](=O)[O-])ccc1OCC(=O)N1CCOCC1,-23.5,9.7,-7.4,78.1*,-4.3,48.6
COc1ccccc1/C=C1/C(=O)N(c2ccccc2)N=C1C,3.5,-12.3,-0.7,6.3,15.9,8.5
Clc1ccc(CSc2cnnc3ccccc23)cc1Cl,34.0,-26.8,/,-65.2,/,-27.3
CCOC(=O)c1cn2nc(Oc3ccccc3)ccc2n1,3.5,2.6,1.4,-208.6,-8.6,-21.4
Nc1cccc(-c2c[nH]c3ncc(-c4cccnc4)cc23)c1,79.9*,-5.9,/,4.6,/,/
CCn1c(=O)cc(SCC(=O)N2CCOCC2)c2ccccc21,-35.2,2.0,3.9,-6.3,39.1,/
SMILES,CF NFkB block,KKLEB cytotox,HSP90 refold inh,Peg3 prom inh,Mdm2-MdmX inh,LGR2 inh
CN(CCC#N)c1ccc(/C=C(\C#N)c2ccccn2)cc1,-18.6,-51.6*,1.8,-45.9,-136.9,73.0*
Oc1cccc(C(O)CNCc2ccc(OCc3ccc(Cl)cc3Cl)cc2)c1 (configuration not stated),-6.3,-16.2,0.5,92.7*,6.3,-10.0
CC(C)C[C@H]1CNC(=S)N1CC1CCCN1C[C@H](Cc1ccccc1)N1C[C@H](Cc2ccc(O)cc2)N(CC2CCCCCC2)C1=S (some centres not stated),27.9,-2.6,/,66.4*,/,6.9
O=C(Nc1nc2ccccc2s1)c1ccc2sc([C@H]3C[C@H](O)[C@@H](CO)O3)nc2c1,-5.9,-8.1,/,-100.6,/,98.4*
COc1cccc(-c2cc(NC=O)c3ncc(-c4cccc(C(=O)N(C)C)c4)n3c2)c1,16.5,-12.4,/,32.4,/,-4.8
Cc1ccc(O)c(-c2cc(C(=O)Nc3ccc(S(=O)(=O)N4CC(C)OC(C)C4)cc3)[nH]n2)c1 (configuration not stated),-5.0,9.2,3.9,54.5*,25.7,/
N#CCCn1[nH]c(-c2ccccc2)cc1=O,-7.7,-9.3,31.4*,3.0,-7.7,3.1
O=C(C[C@@H]1C[C@@H]2c3cc(NC(=O)NC4CCCC4)ccc3O[C@@H]2[C@@H](CO)O1)NCc1cccnc1,/,/,/,/,/,0.1
CCC(=O)Nc1ccc2c(c1)OC[C@@H](C)N(C(=O)CN(C)C)C[C@@H](C)[C@@H](OC)CN(C)C2=O,/,/,/,/,/,-9.7
CCOC(=O)/C(C#N)=C/c1c(Oc2cc(C)cc(C)c2)nc2ccccn2c1=O,-8.1,12.6,5.7,20.6,17.3,7.0
COc1cc(NC(=O)c2cnc(N)o2)cc(C(=O)Nc2cccc(C(F)(F)F)c2)c1,-1.3,0.9,/,55.5*!,28.6,6.3
COc1ccc(NC(=O)Nc2ccc3[nH]ccc3c2)cc1,-6.7,4.7,/,-278.7,-29.0,-29.9
COc1ccc(NC(=O)N(C)C[C@H]2Oc3ccc(NC(=O)Cn4cnnn4)cc3CC(=O)N([C@@H](C)CO)C[C@H]2C)cc1,/,/,/,/,/,-9.5
CCC1=NN(C(=O)c2cccc(Br)c2)C(O)(c2ccc(Br)cc2)C1 (configuration not stated),62.5*,-53.9*,3.0,25.1,42.3,29.4
OC(CNCCc1ccc(Cl)cc1)COc1ccc2ccccc2c1 (configuration not stated),0.6,-4.2,6.8,66.7*,/,-16.8
O=c1[nH]c(-c2ccccn2)nc2sc(-c3ccccc3)cc12,19.1,7.5,-3.2,95.6*,/,32.5
O=C1C=C(C2CCCCC2)C(=O)c2ccccc21,71.1*,18.3,/,11.5,/,?
Cc1noc(C)c1S(=O)(=O)N(C)C[C@@H]1Oc2ccc(NS(=O)(=O)c3cccs3)cc2C(=O)N([C@H](C)CO)C[C@@H]1C,/,/,/,/,/,11.4
Oc1ccc(N=Nc2n[nH]c(-c3ccc(Br)cc3)n2)cc1,-12.6,33.4,-1.8,86.1*,/,23.9
